This is part of a sample that, as a whole, favours compounds with a hit. Of some 83,000 tested, about 20% had one in any assay.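 Plates (96-well) were seeded with cells, treated with compound at one concentration, and incubated for 48 hours before percent growth was determined.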 Values without a mark were called inactive. Activity calls are given as the source filed them. Rule for the calls: active = growth percent below 10; inactive = the rest.

What all share (assay): NCI-60 one-dose screen, 48 h (100 = growth as untreated, 0 = no growth, -100 = all killed)
Assay [1] relates to SK-MEL-2 melanoma. To be noted: 10 µM unless noted.
In assay [2] the test system is EKVX NSCLC. To be noted: 10 µM unless noted.
The subject of assay [3] is UO-31 renal. To be noted: 10 µM unless noted.
For assay [4], the system named is ACHN renal. Conditions: 10 µM unless noted.
Assay [5] concerns CAKI-1 renal. Conditions: 10 µM.
For assay [6], the system named is A498 renal. Conditions: 10 µM unless noted.
Assay [7] has as its system CCRF-CEM leukemia. Conditions: 10 µM unless noted.
In assay [8] the test system is MOLT-4 leukemia. Conditions: 10 µM unless noted.
For assay [9], the system named is SR leukemia. Conditions: 10 µM unless noted.
For assay [10], the system named is RPMI-8226 leukemia. Conditions: 10 µM unless noted.
The test system of assay [11] is OVCAR-8 ovarian. To be noted: 10 µM unless noted.
Assay [12] has as its system OVCAR-5 ovarian. Conditions: 10 µM unless noted.
The test system of assay [13] is OVCAR-4 ovarian. Conditions: 10 µM unless noted.
Assay [14] relates to SK-OV-3 ovarian. Conditions: 10 µM unless noted.
Assay [15] relates to IGROV1 ovarian. Conditions: 10 µM unless noted.
The test system of assay [16] is OVCAR-3 ovarian. To be noted: 10 µM unless noted.
The subject of assay [17] is NCI/ADR-RES ovarian. To be noted: 10 µM unless noted.
The test system of assay [18] is TK-10 renal. To be noted: 10 µM unless noted.
For assay [19], the system named is HS 578T breast. To be noted: 10 µM unless noted.
In assay [20] the test system is SN12C renal. Conditions: 10 µM unless noted.

For the compound `O=C(NCCNc1nccc(-c2c(-c3cccc(O)c3)nc3sccn23)n1)c1ccc(N2CCOCC2)c(C(F)(F)F)c1`, the growth in assay [1] is 66.7%; in assay [2] it was 74%; in [3] it was 61.3%; in assay [4], 60.8%; in assay [5], 66.9%; in [6], 47.8%. The growth in assay [7] is 56.9%; in [8], 57%; in assay [9], 76.1%; in assay [10] it was 58.8%; in assay [11] it was 72.8%; in [12] it was 91.2%. The growth in assay [13] was 105%; in [14] it was 66.4%; in assay [15] it was 54.3%; in assay [16], 89.1%; in [17] it was 95.4%.

In the case of `COc1cc(C(=O)N2CCN(C(=O)c3cc(OC)c(OCc4ccccc4)cc3N)CC2)c(N)cc1OCc1ccccc1`, the growth in [1] is 102%; in assay [2], 90.8%; in assay [3] it was 98.3%; in assay [18] it was 131%; in [4], 159%; in assay [6], 132%. In addition, the growth in assay [8] was 101%; in [9] it was 81.2%; in assay [10], 179%; in [11], 106%; in [12], 103%; in [13], 103%. Besides, the growth in [14] is 111%; in assay [15] it was 106%; in assay [19] it was 109%; in assay [17] it was 98.7%.

Regarding `O=[N+]([O-])c1cccc(C(c2ccccc2)c2ccccc2)c1`, the growth in assay [1] is 97.8%; in assay [2], 79.1%; in [3] it was 75.7%; in [4] it was 85.9%; in assay [5], 56.8%; in assay [6], 91%. The growth in assay [7] was 87.2%; in assay [8], 83.3%; in assay [9], 78.3%; in assay [11], 98%; in [12] it was 85.6%; in [13], 98.2%. The growth in assay [15] was 84.5%; in assay [16] it was 98.3%; in [17], 95.8%.

Take `CC(C)NCC(O)COc1ccc(CC(N)=O)cc1` (stereo not given): the growth was 105% in [1]; 101% in [2]; 83.5% in [3]; 105% in assay [18]; 94.1% in [5]; 92.9% in assay [6]. Moreover, the growth in assay [7] is 100%; in [8], 107%; in assay [9], 102%; in assay [10], 99.1%; in [11], 96.8%; in assay [13] it was 105%. Further, the growth in assay [14] is 103%; in [15] it was 97.4%; in [16] it was 114%; in [19], 104%.

`COc1ccc(-c2nnc(SCC(=O)Nc3ccc(C(=O)/C=C/c4ccc(OC)c(OC)c4)cc3)o2)cc1`: the growth in assay [2] is 90%; in assay [3], 73.8%; in assay [18] it was 95.9%; in assay [6], 103%; in assay [7], 77.7%; in [8] it was 68.1%. Moreover, the growth in assay [9] is 60.1%; in assay [10], 60.1%; in assay [11] it was 88.1%; in assay [12], 124%; in assay [13] it was 86.9%; in assay [14], 84.6%. The growth in [15] was 85.9%; in [16] it was 100%; in assay [19], 93.4%; in [17], 90.1%.

For the compound `C=C1C(=O)O[C@H]2[C@H]1CC/C(CNC(=O)/C1=C/CC[C@@]3(C)O[C@H]3[C@H]3OC(=O)C(=C)[C@@H]3CC1)=C\CC[C@@]1(C)O[C@@H]21`, the growth in [2] was 86.2%; in assay [20], 96.7%; in assay [3] it was 95.5%; in [18], 102%; in assay [4] it was 97.6%; in [6] it was 94.6%. For the same compound, the growth in assay [7] was 42.6%; in [8], 93.5%; in assay [9] it was 92.4%; in assay [11], 92.2%; in assay [12], 111%; in assay [13], 86.9%. Moreover, the growth in [15] is 102%; in assay [16] it was 85.1%; in [19] it was 112%; in assay [17], 99.7%.

As to `CN(C)C(=O)Nc1nc2cc(Cl)c(Cl)cc2[nH]1`, the growth was 57.7% in assay [2]; 51% in assay [20]; 20.4% in [3]; 30.7% in assay [18]; 52.6% in assay [4]; 46.7% in assay [6]. Moreover, the growth was 10.3% in assay [7]; 8.26% (active) in assay [8]; 13.6% in assay [11]; 40.3% in assay [12]; 33.9% in assay [13]; 20.1% in assay [14]. The growth in assay [16] was -49.9% (active); in assay [19] it was 50.8%; in [17], 3.19% (active).

Take `C#CCn1c(-c2cc(OC)c(OC)cc2Br)nc(-c2ccccc2)c1-c1ccccc1`: the growth in assay [2] was 37.4%; in [20], 69.6%; in [3], 33.9%; in assay [18], 67.1%; in assay [6] it was 37.7%; in assay [7], 39.2%. For the same compound, the growth in [8] was 31.6%; in assay [9], 16.4%; in [10] it was 48.9%; in assay [11] it was 57.4%; in assay [12], 77.5%; in assay [13], 63.2%. The growth was 16% in [14]; 40.9% in assay [15]; 9.74% (active) in assay [16]; 66.8% in assay [19]; 10.2% in [17].

Regarding `CC(C)C(=O)Nc1nc2c(s1)CCCc1ccn(S(=O)(=O)c3ccccc3)c1-2`, the growth was 88.2% in [2]; 105% in assay [20]; 77.1% in assay [3]; 83.6% in assay [18]; 110% in [6]; 87.2% in assay [7]. Besides, the growth is 78% in assay [8]; 84.3% in assay [9]; 87.5% in assay [10]; 101% in assay [11]; 99.2% in assay [12]; 104% in [13]. Also, the growth was 87.4% in [14]; 107% in assay [15]; 107% in [16]; 101% in assay [19]; 94.2% in assay [17].

The values are drawn from PubChem BioAssay (NCI).
